Reference: PubChem BioAssay (NCATS)
“And” between values parts separate entries of the source, which are not always exact repeats. Equal values may be shown once. Records with an inconclusive call do not appear. Where a call stands in place of a potency, no number is given. Values without a mark were called inactive. The source made the active and inactive calls. The call rests on the fitted dose curve; in most records, active means well fitted curve in the direction sought with a large enough effect; inconclusive means small, poorly fitted or top-dose-only effect, or another doubt; inactive means no such curve, though single readings can be large; an effect the other way counts as inactive or inconclusive.

Experiments:
[1] = biological target: Cellular tumor antigen p53 (Homo sapiens) (UniProt P04637); experiment: Primary qHTS for small molecule compounds that upregulate eGFP-tagged delta133p53alpha (in N-terminal) cells. (AID 2060322); settings: NCI-H358 eGFP-delta133p53alpha fluorescence, 24 h; activation: active compounds read high; further: nearly all actives have a fitted effect of over 75% in size; further: potency means the concentration at half of the fitted maximal effect; on activation: series mostly up to about 56 µM
Chain of Cellular tumor antigen p53 (Homo sapiens) (P04637 whole entry, looked up): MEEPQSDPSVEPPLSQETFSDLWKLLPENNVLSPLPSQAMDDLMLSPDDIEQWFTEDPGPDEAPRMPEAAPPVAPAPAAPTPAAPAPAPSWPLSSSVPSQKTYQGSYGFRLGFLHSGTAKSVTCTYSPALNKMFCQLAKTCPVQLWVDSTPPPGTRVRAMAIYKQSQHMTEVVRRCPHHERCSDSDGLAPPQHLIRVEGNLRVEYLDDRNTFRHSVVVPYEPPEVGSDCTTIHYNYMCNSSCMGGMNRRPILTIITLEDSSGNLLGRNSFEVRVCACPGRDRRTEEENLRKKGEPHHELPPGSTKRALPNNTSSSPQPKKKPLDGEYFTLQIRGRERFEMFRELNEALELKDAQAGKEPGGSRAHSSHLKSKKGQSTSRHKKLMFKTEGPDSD
Procedure, shortened: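 NCI-H358 cells pre-induced 24 h with 10 ng/ml doxycycline to express N-terminal eGFP-delta133p53alpha, then dosed 24 h at 37C without doxycycline; fixed, Hoechst-stained, GFP intensity by laser scanning cytometry, normalized to DMSO (0%) and 57.5 uM 5-azacytidine (100%).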

[2] = qHTS for Inhibitors of the Aldehyde Dehydrogenase Family (ALDH1A2, ALDH1A3, ALDH2, ALDH3A1) (AID 2061307); further: nearly all actives have a fitted effect of over 50% in size
[3] = biological target: Retinaldehyde dehydrogenase 3 (Homo sapiens) (UniProt P47895); experiment: qHTS for Inhibitors of the Aldehyde Dehydrogenase Family (ALDH1A3) Validation screen (AID 2061312); further: nearly all actives have a fitted effect of over 45% in size; further: potency means the concentration at half of the fitted maximal effect
[4] = biological target: Retinal dehydrogenase 2 (Homo sapiens) (UniProt O94788); experiment: qHTS for Inhibitors of the Aldehyde Dehydrogenase Family (ALDH1A2) Confirmation screens (AID 2061314); further: nearly all actives have a fitted effect of over 65% in size; further: potency means the concentration at half of the fitted maximal effect
[5] = biological target: Aldehyde dehydrogenase 1A1 (Homo sapiens) (UniProt P00352); experiment: qHTS for Inhibitors of the Aldehyde Dehydrogenase Family (ALDH1A1) Confirmatory screens (AID 2061316); further: nearly all actives have a fitted effect of over 65% in size
[6] = biological target: Aldehyde dehydrogenase, mitochondrial (Homo sapiens) (UniProt P05091); experiment: qHTS for Inhibitors of the Aldehyde Dehydrogenase Family (ALDH2) Primary screen (AID 2061308); further: nearly all actives have a fitted effect of over 55% in size
[7] = biological target: Retinaldehyde dehydrogenase 3 (Homo sapiens) (UniProt P47895); experiment: qHTS for Inhibitors of the Aldehyde Dehydrogenase Family (ALDH1A3) Primary screen (AID 2061315)
[8] = BET inhibitor-based combinations targeting novel dependencies in MECOM-rearranged (r) AML: SET-2 cell line (AID 2202231); settings: SET-2 AML cells viability, CellTiter-Glo luminescence, 48 h; viability: active compounds read low, series mostly up to about 46 µM; further: nearly all actives have a fitted effect of over 35% in size
Procedure, shortened: (§1)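 Each compound was tested at eleven concentrations on cells seeded at 500/well. After two days' incubation, ATP-based luminescence reported viability; responses relative to DMSO and blank wells yielded AUC and cell-line-centred Z-AUC.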

[9] = BET inhibitor-based combinations targeting novel dependencies in MECOM-rearranged (r) AML: OCI-AML3 cell line (AID 2202232); settings: Potency: OCI-AML3 viability; further: series mostly up to about 46 µM; nearly all actives have a fitted effect of over 35% in size
Procedure, shortened: as §1

[10] = BET inhibitor-based combinations targeting novel dependencies in MECOM-rearranged (r) AML: MV-4-11 cell line (AID 2202233); further: nearly all actives have a fitted effect of over 45% in size
Procedure, shortened: (§2)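 First, 500 cells per well were seeded; next, drugs were pinned as 11-point doses; then plates sat 48 hr in the incubator; finally CellTiter-Glo was added and luminescence read, with AUC and Z-AUC computed.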

[11] = BET inhibitor-based combinations targeting novel dependencies in MECOM-rearranged (r) AML: HNT-34 cell line (AID 2202234); further: nearly all actives have a fitted effect of over 35% in size
Procedure, shortened: as §2

[12] = BET inhibitor-based combinations targeting novel dependencies in MECOM-rearranged (r) AML: UCSD-AML1 cell line (AID 2202235); further: series mostly up to about 46 µM; nearly all actives have a fitted effect of over 40% in size
Procedure, shortened: as §2

[13] = BET inhibitor-based combinations targeting novel dependencies in MECOM-rearranged (r) AML: AML-191 cell line (AID 2202236; further: nearly all actives have a fitted effect of over 35% in size)
Procedure, shortened: as §1

SMILES: COc1cc2c(cc1NS(=O)(=O)c1ccc(Br)cc1C)n(C)c(=O)n2C
- activation [1]: -22.3%
- Potency [2]: inactive
- Potency [3]: 31.6 µM (active)
- Potency [4]: 20.1 µM (active)
- Potency [5]: inactive

SMILES: Cc1c(C)c(NCC(=O)N(C)C2CCN(Cc3ccc(C(N)=O)cc3)CC2)c(C)c(C)c1N
- activation [1]: 1.43%
- Potency [6]: inactive

SMILES: C[C@H](NCc1ccc(OCc2ccccc2F)cc1)C(N)=O
- activation [1]: 11.5%
- Potency [6]: inactive

SMILES: OCCc1ccc(O[C@@H]2O[C@H](CO)[C@@H](O)[C@H](O)[C@H]2O)c(O)c1
- activation [1]: 8.93%
- Potency [6]: inactive

SMILES: C[C@@H]1O[C@@H](O[C@H]2[C@H](OC(C#N)c3ccc(O)cc3)O[C@H](CO)[C@@H](O)[C@@H]2O)[C@H](O)[C@H](O)[C@H]1O (stereo partly specified)
- activation [1]: -19.8%
- Potency [6]: inactive

SMILES: O=S(=O)(O)c1ccc2cc(N=Nc3cc(S(=O)(=O)O)c4cccnc4c3O)ccc2c1
- activation [1]: -29.8% and -2.86%
- Potency [2]: inactive
- Potency [3]: inactive
- Potency [4]: inactive
- Potency [7]: inactive
- viability [8]: 95.4%
- Potency [9]: inactive
- Potency [10]: inactive
- Potency [11]: inactive
- Potency [12]: inactive
- Potency [13]: inactive

SMILES: CCOC(=O)N1CCC(CN(Cc2ccc(Cl)cc2)Cc2ccc([N+](=O)[O-])s2)C1 (stereo unspecified)
- activation [1]: 6.21%
- Potency [2]: inactive
- Potency [3]: 10 µM (active)
- Potency [4]: inactive
- Potency [7]: inactive

SMILES: NC(=O)[C@H](O[C@@H]1O[C@H](CO)[C@@H](O)[C@H](O)[C@H]1O)c1ccccc1
- activation [1]: 17.9%
- Potency [6]: inactive

SMILES: CC1=CC(=O)CC(C)(C)C1/C=C/C(C)O[C@@H]1O[C@H](CO)[C@@H](O)[C@H](O)[C@H]1O[C@@H]1OC[C@](O)(CO)[C@H]1O (stereo partly specified)
- activation [1]: -2.68%
- Potency [6]: inactive

SMILES: O=C(O)/C=C/c1cc2c(cc1O[C@@H]1O[C@H](CO)[C@@H](O)[C@H](O)[C@H]1O)OCO2
- activation [1]: 9.92%
- Potency [6]: inactive

SMILES: O=C(OC[C@H]1O[C@@H](Oc2ccccc2COC(=O)C2(O)C=CCCC2O)[C@H](O)[C@@H](O)[C@@H]1O)c1ccccc1 (stereo partly specified)
- activation [1]: -15.3%
- Potency [6]: inactive

SMILES: COc1cc(C(CO)C(OC2OC(CO)C(O)C(O)C2O)c2ccc(O)c(OC)c2)ccc1O (stereo unspecified)
- activation [1]: 20.5%
- Potency [6]: inactive

SMILES: Fc1ccc(CN2CCC(Nc3ccc(C(F)(F)F)nn3)CC2)cc1F
- activation [1]: -6.21%
- Potency [6]: inactive

SMILES: O=C(OC[C@H]1O[C@@H](Oc2ccccc2CO)[C@H](O)[C@@H](O)[C@@H]1O)c1ccccc1
- activation [1]: 7.63%
- Potency [6]: inactive

SMILES: O=C(/C=C/c1ccc(O)c(O)c1)OCc1ccccc1O[C@@H]1O[C@H](CO)[C@@H](O)[C@H](O)[C@H]1O
- activation [1]: 8.4%
- Potency [6]: inactive

SMILES: C=C[C@H]1C(O[C@@H]2O[C@H](CO)[C@@H](O)[C@H](O)[C@H]2O)OC=C2C(=O)N3CCc4c([nH]c5ccccc45)C3CC21 (stereo partly specified)
- Potency [1]: 5.22 µM (active)
- Potency [6]: inactive

SMILES: N#CC(CCCN1CCN(/N=C/c2cccnc2)CC1)(c1ccccc1)c1ccccc1
- activation [1]: -7.16%
- Potency [6]: inactive

SMILES: CC1(C)CC[C@]2(C(=O)O[C@@H]3O[C@H](CO)[C@@H](O)[C@H](O)[C@H]3O)CC[C@]3(C)C(=CCC4[C@@]5(C)C[C@@H](O)[C@H](O)C(C)(C)C5[C@H](O)C[C@]43C)[C@@H]2[C@@H]1O (stereo partly specified)
- activation [1]: -11.5%
- Potency [6]: inactive

SMILES: CC[C@@H](Nc1c(Nc2cccc(C(=O)N(C)C)c2O)c(=O)c1=O)c1ccc(C)o1
- activation [1]: -1.43%
- Potency [6]: inactive

SMILES: O=C(O[C@H]1[C@H](Oc2ccc(O)cc2CO)O[C@H](CO)[C@@H](O)[C@@H]1O)c1ccccc1
- activation [1]: -10.7%
- Potency [6]: inactive

SMILES: COc1cc(C(=O)O)ccc1OC1OC(CO)C(O)C(O)C1O (stereo unspecified)
- activation [1]: 10.7%
- Potency [6]: inactive

SMILES: C#CCCCn1cc(-c2cccc3c2N[C@@H](C)CC(=O)N3)cn1
- activation [1]: -18.8%
- Potency [6]: inactive

SMILES: C=C1C(=O)OC[C@@H]1C/C=C(\C)CC1CC(C)C(=O)O1 (stereo partly specified)
- Potency [1]: 23.9 µM (active)
- Potency [6]: inactive
